Measurements as given in PubChem BioAssay AID693 (University of Pittsburgh Molecular Library Screening Center, 2007).
The campaign covered roughly 97,000 compounds. About 130 (0.13%) were called active. Rule as the data show it: active = inhibition above about 34% (passing the limit was not always enough); inactive = the rest. The full list was thinned out, with actives kept by preference.

What follows are compounds tested against Serine/threonine-protein kinase PLK1 (Homo sapiens) (UniProt P53350) (assay: blockers of phosphopeptide binding to Plk1 PBD – biochemical, fluorescence polarization, primary screen (AID 693)). Settings: stronger effect = higher value,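 tested at about 20 µM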.
Sequence of Serine/threonine-protein kinase PLK1 (Homo sapiens) (P53350 whole entry, looked up): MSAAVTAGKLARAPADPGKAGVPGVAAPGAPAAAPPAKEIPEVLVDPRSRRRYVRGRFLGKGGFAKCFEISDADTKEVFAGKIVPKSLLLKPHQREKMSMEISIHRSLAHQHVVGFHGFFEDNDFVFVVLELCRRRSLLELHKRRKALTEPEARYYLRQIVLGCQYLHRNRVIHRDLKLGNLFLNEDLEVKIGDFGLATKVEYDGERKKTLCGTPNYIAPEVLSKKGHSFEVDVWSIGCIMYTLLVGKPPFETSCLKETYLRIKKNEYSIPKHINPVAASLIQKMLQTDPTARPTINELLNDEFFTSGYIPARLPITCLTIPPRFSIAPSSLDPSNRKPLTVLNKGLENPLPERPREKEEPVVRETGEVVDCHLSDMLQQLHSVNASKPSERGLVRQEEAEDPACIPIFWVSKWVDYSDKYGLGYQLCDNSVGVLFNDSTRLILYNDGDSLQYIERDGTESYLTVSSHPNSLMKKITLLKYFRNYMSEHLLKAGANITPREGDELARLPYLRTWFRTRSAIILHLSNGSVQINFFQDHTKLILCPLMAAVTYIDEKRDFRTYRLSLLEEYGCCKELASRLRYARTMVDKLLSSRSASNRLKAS

SMILES	inhibition
Clc1ccc(-c2cc(COc3ccccc3)no2)cc1Cl	-15.4% (inactive)
Cc1cc(C)c(S(=O)(=O)c2ccccc2)c(OC(=O)c2c(F)cccc2Cl)n1	-3.99% (inactive)
CCOc1ccc(CN2CCCN(C)CC2)cc1	-6.01% (inactive)
COc1ccc(CN(CC(=O)NC2CCCC2)C(=O)CCC(=O)Nc2cc(C)on2)cc1	4.15% (inactive)
N#Cc1ccsc1NC(=O)CN1CCCCC1	-12.8% (inactive)
COc1cc(C(=O)OC(C)C(=O)NCC2CCCCC2)cc(NC(=O)c2ccco2)c1OC (configuration not stated)	2.04% (inactive)
Cc1ccc(-n2nc(N)c3c(=O)oc(N(C)C)nc32)cc1	13.8% (inactive)
CC(=O)NC1(c2cccc(F)c2)CCN(CC(=O)NC(C)C)CC1	15.8% (inactive)
O=C(Cc1ccc(S(=O)(=O)N2CCCC2)s1)NC1CCCCCC1	-9.65% (inactive)
CC1(C)Cc2cccc(OCC(N)=O)c2O1	0.26% (inactive)
CCCC(C)C(=O)Nc1ccc(NC(C)=O)cc1 (configuration not stated)	-14.8% (inactive)
CC(C)(C)NS(=O)(=O)CC12CCC(CC1=O)C2(C)C (configuration not stated)	-2.53% (inactive)
Cc1ccc(Cl)cc1NC(=O)COC(=O)C1CCCCC1	-19.8% (inactive)
Cc1cc(C)c(S(=O)(=O)NCC2CCC(C(=O)NCc3ccc4c(c3)OCO4)CC2)c(C)c1 (configuration not stated)	-7.41% (inactive)
Cc1ccc2[nH]c(=O)c(CN(CCCN(C)C)C(=O)Nc3cccc(Cl)c3)cc2c1	3.64% (inactive)
Cc1ccc(NC(=O)N2CCC(O)(c3cccnc3)CC2)cc1	2.21% (inactive)
O=C(NCCCN1CCOCC1)c1cnn2c(-c3ccccc3)cc(-c3ccccc3)nc12	-14.2% (inactive)
O=C(Nc1ccccc1)OCc1cn(-c2ccc(Cl)cc2)nn1	6.75% (inactive)
O=C(Nc1cc2c3c(c1)C1CCCC1CN3CC1CCCC21)c1ccc([N+](=O)[O-])cc1 (configuration not stated)	-24.1% (inactive)
Cn1c(Cn2nnc3ccccc32)nnc1SCC(=O)c1ccccc1F	-16.2% (inactive)
Cn1c(N)c(C(=O)COC(=O)C23CC4CC(CC(C4)C2)C3)c(=O)n(C)c1=O	-3.11% (inactive)
COC(=O)c1ccc(OCC(=O)NC(C)(C)C)cc1	5.58% (inactive)
COc1ccc(C2CC(=O)Nc3cc(C)c(C)cc32)c(OC)c1OC (configuration not stated)	3.42% (inactive)
Nc1ccccc1SCc1cc([N+](=O)[O-])cc2c1OCOC2	17.1% (inactive)
CC1(C)CC(=O)C=C(NCCCNC2CCCCC2)C1	-8.28% (inactive)

SMILES	inhibition
COCCCNCC(=O)Nc1sc(C)c(C)c1C(=O)OC	-27.8% (inactive)
CCOc1cc2[nH]c(=S)n(CCN3CCCCC3C)c(=O)c2cc1OCC (configuration not stated)	-2% (inactive)
CN(C)c1ccnc(Oc2ccc(F)cc2)c1C#N	-3.95% (inactive)
O=S(=O)(NCC1OCCc2ccccc21)c1ccccc1 (configuration not stated)	-4.11% (inactive)
Cc1cc(NC(=O)/C=C/C(=O)N(c2ccccc2C)C(C(=O)NC2CCCC2)c2ccc(F)cc2)no1 (configuration not stated)	-15.6% (inactive)
COCc1cc(C)nc2sc(C(=O)NC3CCCCC3)c(N)c12	-36.6% (inactive)
O=C(CCc1ccc(S(=O)(=O)NC2CCCCC2)cc1)NCc1ccccc1	10.4% (inactive)
CC1CCCN(C(C(=O)Nc2ccc(C(C)C)cc2)c2ccc3c(c2)OCO3)C1 (configuration not stated)	-23.5% (inactive)
CC(C)Oc1ccc(CCc2n[nH]c(=S)n2Cc2ccccc2)cc1	-2.84% (inactive)
O=C(COc1ccc(Cl)cc1)NCCC1=CCCCC1	14.2% (inactive)
O=C1/C(=C\Nc2ccccc2)CCN1c1ncccn1	13.5% (inactive)
O=C(NCCOc1ccccc1)c1ccccc1	-20.9% (inactive)
COc1ccccc1NC(=O)CC(NCCN(C)C)C(=O)O (configuration not stated)	0.85% (inactive)
CCOC(=O)c1cc2n(c1C)-c1ccccc1C2=O	-27.7% (inactive)
CCC(=O)c1c[nH]c(C(=O)NCC2CCCO2)c1 (configuration not stated)	8.77% (inactive)
CCOC(=O)c1cc2n(c1N)-c1ccccc1C2=O	45.1% (active)
O=C(O)C1CC=CCC1C(=O)Nc1ccccc1C(=O)N1CCN(c2ccccc2)CC1 (configuration not stated)	2.13% (inactive)
O=c1c2c(nc3nc[nH]n13)CCC2	7.34% (inactive)
COc1cc(/C=C2/C(=O)ON=C2C)ccc1OCc1ccccc1F	-10.3% (inactive)
Cc1ccccc1NC(=O)c1ccccc1NS(=O)(=O)c1cccc2cccnc12	4.72% (inactive)
N#Cc1nc(-c2ccc(OCc3ccccc3)cc2)oc1NCCCN1CCOCC1	-11.4% (inactive)
O=C1c2ccccc2C(=O)c2c1cccc2N1CCN(Cc2ccccc2)CC1	-20.8% (inactive)
CN(C)C(CNC(=O)CCCOc1ccccc1)c1ccco1 (configuration not stated)	-20% (inactive)
CO/N=C(/CS(=O)(=O)c1ccc(Br)cc1)c1ccc(OC)cc1	2.77% (inactive)
CC1(C)CC(=O)C=C(NCCN2CCNCC2)C1	-22% (inactive)

SMILES	inhibition
CC(C)OC(=O)CN1C(=O)C(=O)c2ccccc21	-13.6% (inactive)
O=C(CCN1CCc2ccccc2C(O)(c2ccccc2)C1)c1ccc2c(c1)OCCO2 (configuration not stated)	16.3% (inactive)
O=C(NC1CCCCC1)c1cc([N+](=O)[O-])ccc1N1CCOCC1	22% (inactive)
COc1ccc(C)cc1NC(=O)CCC(=O)Nc1nnc(C(F)(F)F)s1	19% (inactive)
Cc1cc2nnc(SCC(=O)N3CCN(c4ccccc4)CC3)n2c(N)n1	-15.4% (inactive)
Cc1nnc(NC(=O)Cn2c(=O)sc3ccccc32)s1	12.9% (inactive)
O=C(Nc1ccc2sc3ccccc3c(=O)c2c1)c1ccccc1Cl	6.33% (inactive)
COC(=O)c1ccc(Cc2ccccc2)o1	-14.5% (inactive)
CCCCCCC(=O)Nc1nc(C)c(-c2csc(Nc3cccc(OC)c3)n2)s1	-14.7% (inactive)
O=C(N/N=C/c1ccsc1)c1cc(O)cc(O)c1	-12.8% (inactive)
COc1ccccc1OCc1nc2ccccc2s1	7.18% (inactive)
COc1ccc(-c2nn(-c3ccccc3)cc2C(=O)Nc2nccs2)cc1OC	3.37% (inactive)
COc1ccc(NC(=O)Cn2c(-c3ccc(OC)cc3)cn(-c3ccc(C)cc3)c2=O)cc1	4.16% (inactive)
CC1(C)CC(=O)C=C(NCc2ccncc2)C1	41.4% (active)
CCCCCN1CC(O)=C(c2ccccc2)C1=N	-1.22% (inactive)
Cc1ccc(S(=O)(=O)N(c2cccc(C)c2)C2CCS(=O)(=O)C2)cc1 (configuration not stated)	-7% (inactive)
Cc1cccc(COc2ccccc2/C=N/Nc2ccc([N+](=O)[O-])cc2)c1	0.38% (inactive)
CC(=NCc1ccco1)c1c(C(F)(F)F)[nH]n(-c2nc3ccccc3s2)c1=O	9.65% (inactive)
COc1ccccc1-c1nc(C#N)c(N2CCC(C(N)=O)CC2)o1	33.2% (inactive)
Cc1noc(/C=C/c2ccco2)c1S(=O)(=O)N1CCC(C(=O)N2CCc3ccccc32)CC1	-18.1% (inactive)
CC(C)(C)C(=O)Nc1ccc(C(=O)N/N=C/c2ccccc2OC(=O)c2ccc(Cl)cc2Cl)cc1	44.2% (inactive)
CC(=O)Nc1ccc(OCC(O)CN2CCN(c3ccccc3Cl)CC2)cc1 (configuration not stated)	-14% (inactive)
COc1ccc(Nc2oc(-c3ccccc3Cl)nc2C#N)cc1	42.4% (active)
O=C(Nc1ccc(Cl)cc1)c1cc2nc(C3CC3)cc(C(F)(F)F)n2n1	6.19% (inactive)
O=C(COC(=O)c1ccccc1SCC(=O)NC1CCCCC1)NC1CCCCC1	45.4% (inactive)

SMILES	inhibition
O=C1CCN(C(=O)Nc2ccccc2)N1	11.2% (inactive)
C/C(=N\NC(=O)c1ccccc1C)c1ccc(N2CCOCC2)cc1	-3.42% (inactive)
CCN(CC)CCN1C(=O)C(=O)/C(=C(/O)c2cnn(-c3ccccc3)c2C)C1c1cccs1 (configuration not stated)	-7.79% (inactive)
Cc1nc(-c2ccccc2)sc1-c1nc(-c2ccccc2)ncc1S(=O)(=O)c1ccccc1	-7.34% (inactive)
Cc1ccc(NC(=O)COc2ccc(-n3ccnc3)cc2)cc1Cl	2% (inactive)
CCOC(=O)c1cc(C#N)c(N2CCCCC2)nc1-c1ccccc1	20% (inactive)
CS(=O)(=O)N(CC(=O)N1CCN(c2ccc(F)cc2)CC1)C1CCCCC1	-6.27% (inactive)
COc1ccccc1-c1n[nH]c2c1[C@H](C)CC[C@H]2C(C)C	-16.8% (inactive)
COc1ccc(CCNC(=S)NC(=O)/C=C/c2ccc(C)cc2)cc1OC	-11.8% (inactive)
CCOc1cc(/C=C2/N=C(c3ccc(C(C)(C)C)cc3)OC2=O)cc(Cl)c1OS(C)(=O)=O	-6.59% (inactive)
CC(=O)c1sc(NC(=O)c2cccc3ccccc23)nc1C	-23.4% (inactive)
COc1ccc(-c2oc(/N=C/N3CCCC3)c(C#N)c2-c2ccc(OC)cc2)cc1	-15.2% (inactive)
Cn1cnc([N+](=O)[O-])c1Sc1ccccc1	-10.6% (inactive)
CCOC(=O)C1(S(=O)(=O)c2ccc(Cl)cc2)CCN(Cc2ccccc2)CC1	-3.07% (inactive)
Cc1nc2c(-c3ccc(F)cc3)c(C)nn2c(C)c1CCC(=O)NCc1ccco1	2.38% (inactive)
COc1ccccc1C(=O)Nc1ccc(NC(=O)c2ccco2)c(C)c1	-21.6% (inactive)
Oc1ccc2ccc3cccc[n+]3c2c1	61.2% (active)
Cc1ccc(NC(=O)Nc2ccc3oc(C)nc3c2)cc1	8.59% (inactive)
CCCCNC(=O)c1onc(CSc2cccc(OC)c2)c1C(=O)O	25.6% (inactive)
CCCn1nnnc1NC(=O)COc1ccc(Cl)cc1C	12.8% (inactive)
O=C(CCc1ccccc1)NCc1cccnc1	22.9% (inactive)
COc1ccc(C(=O)Nc2ccc(CN3CCOCC3)cc2)cc1	-5.41% (inactive)
